Assay results from the supplement of paper PMC10849652.
The full data set covers some 7,900 targets. This sample favours those with a hit. About 0.6% of all pairs of compound and target were hits.

Compound: c1cn2cc(-c3ccc4cn[nH]c4c3)nc(Nc3ccc(N4CCOCC4)cc3)c2n1 [entospletinib]
Test: log2 fold change, soluble protein after heating vs DMSO (PISA); higher = thermal stabilisation; K562 cells, 10 uM, 30 min; active = over 0.2 and 3.5 SD of the protein, either way, in both replicates (recomputed)
Outline: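 Values are thermal stability changes relative to control samples and are taken from duplicates. They are stated as log2 fold changes. Before quantification by TMTpro 16plex LC-MS/MS with equalised channel sums, K562 cells at 2×10^6 cells/mL were treated with 10 μM compound for 30 min, heated in aliquots for 3 min across 48°C-58°C, pooled, extracted in PBS with 0.5% NP-40 at 4°C, and centrifuged at 21,000xg for 90 min to give the soluble supernatant.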

UniProt Q7Z4S6, sequence (Q7Z4S6 whole entry, looked up): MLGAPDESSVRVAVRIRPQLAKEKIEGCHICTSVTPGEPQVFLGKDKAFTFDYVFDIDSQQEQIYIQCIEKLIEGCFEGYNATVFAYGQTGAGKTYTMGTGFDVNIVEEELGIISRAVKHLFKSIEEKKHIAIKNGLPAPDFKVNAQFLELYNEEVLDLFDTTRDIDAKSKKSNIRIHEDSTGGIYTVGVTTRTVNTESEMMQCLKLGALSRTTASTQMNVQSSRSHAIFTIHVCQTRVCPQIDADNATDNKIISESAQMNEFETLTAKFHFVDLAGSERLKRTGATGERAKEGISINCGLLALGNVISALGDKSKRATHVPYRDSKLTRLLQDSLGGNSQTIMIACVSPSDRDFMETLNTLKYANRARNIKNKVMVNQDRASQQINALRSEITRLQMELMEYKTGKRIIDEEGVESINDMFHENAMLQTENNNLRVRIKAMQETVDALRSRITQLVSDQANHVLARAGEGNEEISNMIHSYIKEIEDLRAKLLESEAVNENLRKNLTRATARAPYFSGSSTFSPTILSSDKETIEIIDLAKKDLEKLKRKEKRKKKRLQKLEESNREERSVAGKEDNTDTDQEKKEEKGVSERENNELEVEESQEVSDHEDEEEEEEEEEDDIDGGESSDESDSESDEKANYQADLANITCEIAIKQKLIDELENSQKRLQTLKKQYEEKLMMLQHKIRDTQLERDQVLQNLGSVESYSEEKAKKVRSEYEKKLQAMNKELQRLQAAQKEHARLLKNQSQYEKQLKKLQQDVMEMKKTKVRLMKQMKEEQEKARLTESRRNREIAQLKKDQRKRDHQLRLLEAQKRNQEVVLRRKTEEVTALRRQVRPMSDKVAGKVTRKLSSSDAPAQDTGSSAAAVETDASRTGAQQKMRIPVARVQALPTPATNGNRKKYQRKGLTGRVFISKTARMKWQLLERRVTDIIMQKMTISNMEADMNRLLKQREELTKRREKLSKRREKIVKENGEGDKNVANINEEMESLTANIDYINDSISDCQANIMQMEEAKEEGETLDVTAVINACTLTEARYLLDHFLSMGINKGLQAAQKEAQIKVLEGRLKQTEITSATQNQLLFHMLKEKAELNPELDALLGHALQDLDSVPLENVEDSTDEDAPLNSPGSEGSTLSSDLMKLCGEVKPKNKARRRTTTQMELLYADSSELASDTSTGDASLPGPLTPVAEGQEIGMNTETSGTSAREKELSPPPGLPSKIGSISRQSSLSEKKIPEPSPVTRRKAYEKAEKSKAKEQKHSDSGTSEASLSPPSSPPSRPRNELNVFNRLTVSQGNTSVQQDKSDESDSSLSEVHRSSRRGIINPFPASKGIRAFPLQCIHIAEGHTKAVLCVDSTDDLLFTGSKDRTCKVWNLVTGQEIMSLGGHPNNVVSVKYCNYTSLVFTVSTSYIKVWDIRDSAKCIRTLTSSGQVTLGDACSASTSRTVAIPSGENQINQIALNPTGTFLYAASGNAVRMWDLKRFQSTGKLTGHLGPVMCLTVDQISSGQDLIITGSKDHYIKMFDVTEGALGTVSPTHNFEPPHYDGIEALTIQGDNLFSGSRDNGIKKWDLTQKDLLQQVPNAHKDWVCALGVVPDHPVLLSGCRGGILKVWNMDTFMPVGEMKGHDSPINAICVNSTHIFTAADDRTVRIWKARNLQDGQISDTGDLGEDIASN
UniProt Q14680, sequence (Q14680 whole entry, looked up): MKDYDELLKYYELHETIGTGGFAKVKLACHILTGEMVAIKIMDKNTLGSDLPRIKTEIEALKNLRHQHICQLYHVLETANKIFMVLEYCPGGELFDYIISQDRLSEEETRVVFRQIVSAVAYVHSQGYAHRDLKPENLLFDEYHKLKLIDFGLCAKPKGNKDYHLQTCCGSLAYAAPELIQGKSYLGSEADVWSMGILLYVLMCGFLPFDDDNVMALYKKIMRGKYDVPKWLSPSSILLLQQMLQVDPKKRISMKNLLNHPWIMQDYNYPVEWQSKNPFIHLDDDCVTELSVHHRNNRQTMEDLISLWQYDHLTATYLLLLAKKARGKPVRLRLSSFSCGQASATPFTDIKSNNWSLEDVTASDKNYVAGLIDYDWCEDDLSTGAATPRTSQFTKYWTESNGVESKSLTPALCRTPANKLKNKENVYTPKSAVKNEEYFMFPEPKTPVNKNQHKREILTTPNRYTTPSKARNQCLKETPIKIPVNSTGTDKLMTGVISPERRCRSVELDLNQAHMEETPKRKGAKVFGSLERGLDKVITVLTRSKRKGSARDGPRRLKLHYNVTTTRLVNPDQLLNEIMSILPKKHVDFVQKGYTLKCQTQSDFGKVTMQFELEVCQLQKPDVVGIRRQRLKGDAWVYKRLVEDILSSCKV
UniProt Q9UBF1, sequence (Q9UBF1 whole entry, looked up): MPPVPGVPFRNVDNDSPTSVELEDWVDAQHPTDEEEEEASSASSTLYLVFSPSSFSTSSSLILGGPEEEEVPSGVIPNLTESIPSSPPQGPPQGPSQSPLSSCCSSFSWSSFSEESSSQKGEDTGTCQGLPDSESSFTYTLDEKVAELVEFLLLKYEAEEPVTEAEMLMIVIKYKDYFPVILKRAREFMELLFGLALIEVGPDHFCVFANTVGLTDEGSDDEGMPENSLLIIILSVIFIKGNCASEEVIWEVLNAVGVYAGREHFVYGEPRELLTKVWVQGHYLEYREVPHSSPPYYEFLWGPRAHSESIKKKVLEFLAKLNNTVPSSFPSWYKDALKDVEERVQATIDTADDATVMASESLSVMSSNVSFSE
UniProt Q9Y383, sequence (Q9Y383 whole entry, looked up): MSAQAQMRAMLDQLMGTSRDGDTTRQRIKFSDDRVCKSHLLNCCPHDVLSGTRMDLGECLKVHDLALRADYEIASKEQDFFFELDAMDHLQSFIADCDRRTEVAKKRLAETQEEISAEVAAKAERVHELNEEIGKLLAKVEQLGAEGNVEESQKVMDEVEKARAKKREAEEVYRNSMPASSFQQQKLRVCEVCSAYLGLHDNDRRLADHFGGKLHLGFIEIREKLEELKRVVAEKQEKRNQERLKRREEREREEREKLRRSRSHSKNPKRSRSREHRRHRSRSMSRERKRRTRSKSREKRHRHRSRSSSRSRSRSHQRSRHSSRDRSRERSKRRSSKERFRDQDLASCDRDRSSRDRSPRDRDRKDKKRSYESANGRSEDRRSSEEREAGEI
UniProt O95819, sequence (O95819 whole entry, looked up): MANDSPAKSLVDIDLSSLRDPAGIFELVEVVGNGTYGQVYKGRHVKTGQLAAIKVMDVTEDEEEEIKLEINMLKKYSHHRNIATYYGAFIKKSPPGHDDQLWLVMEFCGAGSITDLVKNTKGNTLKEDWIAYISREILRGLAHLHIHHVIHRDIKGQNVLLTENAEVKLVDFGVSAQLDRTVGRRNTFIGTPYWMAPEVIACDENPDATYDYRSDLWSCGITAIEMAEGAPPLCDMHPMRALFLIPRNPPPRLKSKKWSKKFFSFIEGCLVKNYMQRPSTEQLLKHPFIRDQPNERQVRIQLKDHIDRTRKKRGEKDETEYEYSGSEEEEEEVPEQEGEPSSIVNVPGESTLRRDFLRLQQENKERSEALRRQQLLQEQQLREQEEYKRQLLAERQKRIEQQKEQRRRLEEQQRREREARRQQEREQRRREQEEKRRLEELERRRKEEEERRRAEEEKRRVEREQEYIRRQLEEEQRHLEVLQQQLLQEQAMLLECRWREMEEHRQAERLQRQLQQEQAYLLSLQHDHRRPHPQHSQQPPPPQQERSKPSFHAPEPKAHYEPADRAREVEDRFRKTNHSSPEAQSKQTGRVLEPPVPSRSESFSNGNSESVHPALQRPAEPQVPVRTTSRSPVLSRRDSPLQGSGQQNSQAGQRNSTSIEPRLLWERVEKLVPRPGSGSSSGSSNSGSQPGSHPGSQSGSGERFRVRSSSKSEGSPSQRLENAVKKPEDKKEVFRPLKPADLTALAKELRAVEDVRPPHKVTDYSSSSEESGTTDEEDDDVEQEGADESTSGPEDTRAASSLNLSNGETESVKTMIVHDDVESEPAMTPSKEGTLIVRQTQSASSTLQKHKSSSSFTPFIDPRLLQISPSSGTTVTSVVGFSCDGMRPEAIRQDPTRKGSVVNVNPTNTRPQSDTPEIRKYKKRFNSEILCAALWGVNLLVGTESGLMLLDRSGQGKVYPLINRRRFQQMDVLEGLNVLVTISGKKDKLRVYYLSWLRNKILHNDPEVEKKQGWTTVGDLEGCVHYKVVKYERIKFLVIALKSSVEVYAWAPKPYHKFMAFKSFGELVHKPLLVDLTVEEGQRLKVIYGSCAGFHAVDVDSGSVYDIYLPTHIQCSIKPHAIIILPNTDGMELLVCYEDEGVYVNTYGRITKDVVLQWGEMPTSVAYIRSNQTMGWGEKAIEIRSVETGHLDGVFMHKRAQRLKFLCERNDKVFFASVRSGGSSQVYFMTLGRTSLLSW
UniProt A4D2B0, sequence (A4D2B0 whole entry, looked up): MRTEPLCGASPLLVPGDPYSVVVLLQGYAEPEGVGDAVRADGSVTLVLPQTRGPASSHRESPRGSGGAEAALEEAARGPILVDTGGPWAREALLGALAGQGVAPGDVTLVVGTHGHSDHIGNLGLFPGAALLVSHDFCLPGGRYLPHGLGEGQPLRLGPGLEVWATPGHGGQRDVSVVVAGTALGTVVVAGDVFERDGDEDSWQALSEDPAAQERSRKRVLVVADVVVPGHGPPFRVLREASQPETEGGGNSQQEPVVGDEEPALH
UniProt Q13418, sequence (Q13418 whole entry, looked up): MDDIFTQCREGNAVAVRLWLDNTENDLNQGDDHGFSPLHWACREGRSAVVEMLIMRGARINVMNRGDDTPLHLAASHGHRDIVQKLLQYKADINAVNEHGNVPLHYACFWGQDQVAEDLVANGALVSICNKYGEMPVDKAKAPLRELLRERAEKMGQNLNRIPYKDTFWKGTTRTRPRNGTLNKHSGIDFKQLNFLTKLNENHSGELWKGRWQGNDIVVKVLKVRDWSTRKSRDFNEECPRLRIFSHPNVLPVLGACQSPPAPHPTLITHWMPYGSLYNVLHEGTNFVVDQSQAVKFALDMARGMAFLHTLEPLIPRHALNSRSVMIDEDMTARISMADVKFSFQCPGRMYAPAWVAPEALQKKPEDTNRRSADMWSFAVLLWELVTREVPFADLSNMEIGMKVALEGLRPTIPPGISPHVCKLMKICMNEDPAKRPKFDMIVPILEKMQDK

log2 fold change, inactive:
KPNA4 (UniProt O00629) -0.058
MIEN1 (UniProt Q9BRT3) -0.01
MELK (UniProt Q14680) 0.025
ILF3 isoform 7 (UniProt Q12906) -0.034
LMBRD2 (UniProt Q68DH5) 0.024
MGST1 (UniProt P10620) 0.051
IPO13 (UniProt O94829) 0.106
MASTL (UniProt Q96GX5) -0.014
IPO7 (UniProt O95373) 0.027
LSS (UniProt P48449) 0.004
LPIN3 isoform 2 (UniProt Q9BQK8) 0.08
MARCHF3 (UniProt Q86UD3) 0.058
MGST3 (UniProt O14880) 0.054
MAGEC2 (UniProt Q9UBF1) 0.061
INTS7 (UniProt Q9NVH2) -0.005
MAST4 (UniProt O15021) -0.052
KIF11 (UniProt P52732) 0.058
IWS1 (UniProt Q96ST2) 0.159
MED12 isoform 2 (UniProt Q93074) 0.177
LUC7L2 (UniProt Q9Y383) 0
MFF (UniProt Q9GZY8) -0.029
LEO1 (UniProt Q8WVC0) -0.094
MBLAC1 (UniProt A4D2B0) 0.083
IMMT isoform 4 (UniProt Q16891) -0.011
ILK (UniProt Q13418) 0.074
MICOS13 (UniProt Q5XKP0) 0.049
KIFBP (UniProt Q96EK5) -0.098
LARP4B (UniProt Q92615) 0.063
LEMD2 (UniProt Q8NC56) -0.039
LARP4 isoform 4 (UniProt Q71RC2) 0.095
LMF2 (UniProt Q9BU23) -0.019
KIF21A isoform 4 (UniProt Q7Z4S6) 0.018
MAP4K4 isoform 6 (UniProt O95819) -0.103
